A short description of assay [1]: Tanguay_ZF_120hpf_SOMI_legacy: (Legacy) Oregon State University Tanguay Lab 120 Hour Post-fertilization zebrafish Assay for Somite Malformation (AID 2283647). In short, it runs like this: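 Tropical 5D wild-type zebrafish embryos, dechorionated with pronase at 4 hpf, were placed singly at 6 hpf and statically exposed until 120 hpf at 28C in 0.64% DMSO. Somite malformation was scored present/absent by brightfield microscopy versus DMSO.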

Assay [2] can be described thus: Tanguay_ZF_120hpf_CFIN_legacy: (Legacy) Oregon State University Tanguay Lab 120 Hour Post-fertilization zebrafish Assay for Caudal Fin Malformation (AID 2283649). In short, it runs like this:
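Tropical 5D wild-type embryos, dechorionated with pronase at 4 hpf, were placed singly in wells at 6 hpf and statically exposed to compound at 28C until 120 hpf (0.64% DMSO). Caudal fin malformation was scored present/absent by brightfield microscopy.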

Assay [3] is described as follows: Tanguay_ZF_120hpf_PIG_legacy: (Legacy) Oregon State University Tanguay Lab 120 Hour Post-fertilization zebrafish Assay for Pigmentation Malformation (AID 2283650). A digest of the protocol:
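Pigment malformation recorded as a binary call at 120 hpf in zebrafish (Tropical 5D) exposed singly from 6 hpf after pronase dechorionation. Static, sealed, 28C exposure, 0.64% DMSO; mortality excludes scoring; positive-direction fit against DMSO.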

Assay [4] in a line: Tanguay_ZF_120hpf_CIRC_legacy: (Legacy) Oregon State University Tanguay Lab 120 Hour Post-fertilization zebrafish Assay for Circulatory Malformation (AID 2283651). A digest of the protocol: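 Binary circulatory-malformation call at 120 hpf via brightfield imaging, relative to DMSO controls. Embryos (5D strain, chorion removed) received static, light-shielded exposure at 28C.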

Assay [5] can be described thus: Tanguay_ZF_120hpf_SWIM_legacy: (Legacy) Oregon State University Tanguay Lab 120 Hour Post-fertilization zebrafish Assay for Swim Bladder Malformation (AID 2283654).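 Note: swim bladder malformation in each larva scored yes or no under brightfield.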 In short, it runs like this:
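Scoring is binary for swim bladder defects at 120 hpf, by brightfield inspection of zebrafish larvae. Embryos were exposed singly from 6 hpf after pronase dechorionation, at 28C with 0.64% DMSO; mortality excluded scoring.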

A short description of assay [6]: Tanguay_ZF_120hpf_TRUN_legacy: (Legacy) Oregon State University Tanguay Lab 120 Hour Post-fertilization zebrafish Assay for Truncated Body (AID 2283655). A digest of the protocol: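 Tropical 5D wild-type embryos, dechorionated with pronase at 4 hpf, were placed singly in wells at 6 hpf and statically exposed at 28C until 120 hpf, final DMSO 0.64%. Truncated body was scored present/absent by brightfield microscopy.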

Assay [7] is described as follows: Tanguay_ZF_120hpf_NC_legacy: (Legacy) Oregon State University Tanguay Lab 120 Hour Post-fertilization zebrafish Assay for Notochord and Tail Malformation (AID 2283656). A digest of the protocol:
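Binary notochord-distortion calls, made by brightfield inspection, form the read-out; activity is fitted in the positive direction against DMSO. Exposure ran statically from 6 to 120 hpf at 28C with 0.64% DMSO.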

A short description of assay [8]: Tanguay_ZF_120hpf_PFIN_legacy: (Legacy) Oregon State University Tanguay Lab 120 Hour Post-fertilization zebrafish Assay for Pectoral Fin Malformation (AID 2283648).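 Note: each larva judged yes or no for fin defect by brightfield with dead larvae skipped.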 A digest of the protocol:
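Pectoral fin malformation was recorded as a binary endpoint at 120 hpf in wild-type Tropical 5D larvae, which had been dechorionated and exposed statically from 6 hpf at 28C in 0.64% DMSO. Dead embryos were excluded.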

Read-out in assay [9]: kallikrein-3 (KLK3), KLK3 (gene 354)
Nature of the assay: LTEA_HepaRG_KLK3: Life Technologies and Expression Analysis (LTEA) Assay for kallikrein-3 (KLK3) using HepaRG (AID 2283652; active = hit-call score of the fitted dose curve at least 0.9, where 1 is the maximum; inactive = score below 0.9). Particulars: mRNA level, 48 h; actives raise or lower the signal. In short, it runs like this:
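KLK3 transcript levels were measured by TaqMan qRT-PCR with normalisation to three housekeeping genes. HepaRG cultures received chemicals for 48 h at up to 100 uM (half-log, 8 points, 0.5% DMSO vehicle), fitted in both directions against DMSO.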

Read-out in assay [10]: solute carrier (SLC22A6), SLC22A6 (gene 9356)
The experiment in a line: LTEA_HepaRG_SLC22A6: Life Technologies and Expression Analysis (LTEA) Assay for solute carrier (SLC22A6) using HepaRG (AID 2283653; active = hit-call score of the fitted dose curve at least 0.9, where 1 is the maximum; inactive = score below 0.9). Particulars: mRNA level, 48 h; actives raise or lower the signal. As to the method: LTEA_HepaRG is a cell based, multiplexed-readout assay that uses HepaRG, a human liver cell line, with measurements taken at 48 hours after chemical dosing on a 96-well plate.LTEA_HepaRG_SLC22A6 is one of 102 assay component(s) measured in the LTEA HepaRG cell culture assay. It is a marker of NR mediated transport.Data from the assay component LTEA_HepaRG_SLC22A6 was analyzed into 1 endpoint. This assay endpoint, LTEA_HepaRG_SLC22A6, was analyzed with bidirectional fitting relative to DMSO as the negative control and baseline of activity. Using a type of inducible reporter, measures of mRNA induction for gain or loss-of-signal activity can be used to understand regulation of transcription factor activity. To generalize the intended target to other relatable targets, this assay endpoint is annotated to the transporter intended target family, where the subfamily is organic anion transporter.
A total of 1060 chemcials from the ToxCast library were tested in eight-point concentration-response experiments. Cell culture and cytotoxicity assays were conducted at Thermo Fisher Scientific's Custom Services facility (Madison, WI). A single lot of human HepaRG cells (Thermo Fisher Scientific, Frederick, MD) was used for the cell culture experiments. 96-well format collagen type I coated plates of human HepaRG cells were prepared using established methods. Briefly, cryopreserved HepaRG cells were thawed, plated at a density of approximately 100,000 cells/well in HepaRG Thaw, Plate, and General Purpose media (HPRG770, Thermo Fisher Scientific), and incubated for 48 hours. […] Fluidigm's 96.96 Dynamic ArrayTM (Fluidigm, Amsterdam, the Netherlands) technology was used for gene expression analyses by quantitative reverse transcription polymerase chain reaction (qRT-PCR, performed by Quintiles/Expression Analysis, Durham, NC)89. […]

This passage reports outcome and AC50 results from PubChem BioAssay (EPA / NIEHS).

Inconclusive results are not listed. Active and inactive are the calls of the source. Rule for the calls, unless noted: active = hit-call score of the fitted dose curve at least 0.9, where 1 is the maximum; inconclusive = response in the unintended direction; inactive = score below 0.9.

With `Nc1ccn([C@@H]2O[C@H](CO)[C@@H](O)[C@@H]2O)c(=O)n1`, the molecule was classed as inactive in assay [1], in assay [2], in assay [3], in assay [4], in [5] and in [6]. The result in assay [7] was inactive.

In the case of `c1ccc(C(O[C@@H]2CCCN(CCc3ccc4c(c3)OCO4)C2)c2ccccc2)cc1`, the molecule was classed as inactive in assay [1], in assay [4], in assay [5] and in assay [7]. Moreover, the AC50 is 33.4 µM (active) in assay [8], 37.2 µM (active) in [2], 42.4 µM (active) in assay [3] and 38.2 µM (active) in assay [6].

With `O=C(O)c1cccc(C[C@@H]2COc3ccc(OCc4nc5cc(F)ccc5s4)cc3[C@@H]2O)c1`, the result in assay [1], in assay [2], in [5] and in [6] was inactive.

Consider `OCCNCCO`, for which the outcome in assay [1], in assay [2], in assay [3], in assay [5], in assay [6] and in assay [7] was inactive.

For `NC(=O)NN=Cc1ccc([N+](=O)[O-])o1`, the molecule was classed as inactive in assay [1], in [2], in [3], in assay [5], in assay [6] and in [7].

As for `CCCCCCCC/C=C\CCCCCCCC(=O)OC[C@@H](O)[C@H]1OC[C@H](O)[C@H]1O`, the result in assay [1], in assay [2], in assay [3], in [5] and in assay [7] was inactive.

Consider `CCCCCCCCN(C)C`, for which the result in [1], in [2], in [3], in [5], in assay [6] and in assay [7] was inactive.

For the molecule `CCn1nc(C)c2c1C(=O)NCC(c1ccc(O)cc1)=N2`, the outcome in assay [1], in [2], in assay [3], in [5], in assay [6] and in assay [7] was inactive.

As for `NC(=O)N(O)[C@@H]1COc2cc(OCc3ccccc3)ccc21`, the molecule was called inactive in assay [1], in assay [2], in [5] and in assay [6].

On to `OCc1ccccc1`, for which the molecule was called inactive in [1], in assay [2], in assay [3], in [5], in [6] and in assay [7].

For `OC(Cn1cncn1)(Cn1cncn1)c1ccc(F)cc1F`, the result in assay [8], in assay [2], in assay [3], in [4], in [5] and in [7] was inactive.

For `CCc1ccc(O)c(C(C)(C)C)c1`, the outcome in [1], in [2], in [3], in assay [5], in assay [6] and in [7] was inactive.

As to `COc1cc(C(C)C)c2c(c1)S(=O)(=O)N(COc1cc(=O)n3cccc(OCCN4CCCCC4)c3n1)C2=O`, the result in assay [1], in [2], in assay [5], in [6] and in assay [7] was inactive.

`COCc1nnc(-c2ccc[n+]([O-])c2)n1-c1c(Cl)c(Cl)cc2[nH]c(=O)c(=O)[nH]c12`: the outcome in [1], in assay [2], in assay [3], in [6] and in assay [7] was inactive.

As for `OC[C@H]1O[C@@](CO)(O[C@H]2O[C@H](CO)[C@@H](O)[C@H](O)[C@H]2O)[C@@H](O)[C@@H]1O`, the result in assay [1], in [3], in assay [5], in assay [6] and in assay [7] was inactive.

For `Cc1ccc(S(=O)(=O)NC(=O)NN2CCCCCC2)cc1`, the result in assay [1], in assay [2], in assay [3], in assay [5], in assay [6] and in assay [7] was inactive.

In the case of `CC[C@H](C)C(=O)O[C@H]1C[C@H](O)C=C2C=C[C@H](C)[C@H](CC[C@@H](O)C[C@@H](O)CC(=O)O)[C@H]21`, the molecule was classed as inactive in assay [1], in assay [2], in [5], in assay [6] and in assay [7].

`OC(CCl)CCl`: the call in [1], in assay [3], in assay [5], in assay [6] and in [7] was inactive.

Take `CCCCCCCCCCCCCCO`: the outcome in assay [1], in assay [2], in [5], in assay [6] and in assay [7] was inactive.

In the case of `CCCCCOC(C)=O`, the molecule was called inactive in [1], in assay [2], in assay [3], in [5], in [6] and in assay [7].

For `CCN(CC)C(=S)SSC(=S)N(CC)CC`, the concentration at half-maximal activity (AC50) in assay [1] was 0.619 µM (active); in assay [5], 1.1 µM (active); in [6], 0.904 µM (active); in [7], 0.112 µM (active). In addition, the outcome in [2] and in [3] was inactive.

As to `CCCCOC(=O)c1ccccc1`, the call in assay [1], in [2], in assay [3], in assay [5], in [6] and in assay [7] was inactive.

Take `OCCOCCOCCO`: the molecule was classed as inactive in assay [2], in assay [3], in [4], in [5], in [6] and in assay [7].

Regarding `CCCCCCOC(=O)CC(CC(=O)OCCCCCC)(OC(=O)CCC)C(=O)OCCCCCC`, the result in [1], in assay [2], in assay [3] and in [6] was inactive.

Regarding `Cc1ncc([C@@H](CCCCCCc2ccc3c(n2)NCCC3)CC(=O)O)cn1`, the molecule was called inactive in assay [1], in [2], in assay [3], in assay [5], in assay [6] and in assay [7].

`Cc1nc(-c2ccccn2)ncc1C(=O)Nn1cc(C)c2cc(F)ccc21`: the molecule was classed as inactive in [1], in assay [2], in assay [3], in assay [5] and in assay [7].

Consider `Cn1c(=O)c2[nH]cnc2n(C)c1=O`, for which the call in [8], in assay [3], in assay [5], in [6] and in assay [7] was inactive.

Take `Cc1nccn1-c1ccc(Sc2cccc(C3(C(N)=O)CCOCC3)c2)cc1`: the molecule was classed as inactive in [1], in [3], in [6] and in assay [7].

For the molecule `CCCC(CCC)C(=O)O`, the outcome in [2], in assay [3], in assay [4], in [9], in assay [10] and in assay [5] was inactive. Moreover, the outcome in assay [6] and in assay [7] was inactive.

With `CCCCCCCCCCCCCCCCOS(=O)(=O)O`, the call in assay [1], in assay [2], in assay [3], in assay [5], in assay [6] and in [7] was inactive.

With `O=C(O)c1cccc(C(=O)O)c1`, the call in assay [1], in [2], in assay [3], in [5], in [6] and in [7] was inactive.

Take `CCCCCCCCCC`: the outcome in assay [1], in assay [2], in [3], in [5] and in assay [7] was inactive.

As to `O=C1CN(N=Cc2ccc([N+](=O)[O-])o2)C(=O)N1`, the result in assay [1], in [5], in assay [6] and in assay [7] was inactive.

For the molecule `CCCOc1ccc(S(=O)(=O)N2CCN(CC)CC2)cc1-c1nc2c(CC)n(Cc3ccccn3)nc2c(=O)[nH]1`, the molecule was classed as inactive in [2], in assay [3], in assay [5], in assay [6] and in assay [7].

As to `CC1(C)C(=O)N(Cl)C(=O)N1Cl`, the molecule was called inactive in [8], in [2], in assay [3], in [5], in assay [6] and in assay [7].

`CCc1cccc(CC)c1N`: the result in [1], in [2], in assay [3], in assay [5] and in [7] was inactive.

On to `CNC(C)=O`, for which the outcome in assay [2], in [3], in assay [4], in assay [5], in [6] and in [7] was inactive.
